From PubChem BioAssay (NCATS)
Inconclusive results are not listed. Active and inactive are the calls of the source. Unless noted, the call rests on the fitted dose curve; in most records, active means well fitted curve in the direction sought with a large enough effect; inconclusive means small, poorly fitted or top-dose-only effect, or another doubt; inactive means no such curve, though single readings can be large; an effect the other way counts as inactive or inconclusive.

Key:
[1] = Quantitative High-Throughput drug screen in 47 multiple myeloma cell lines against the NCATS MIPE library collection: PE2_PLB cell viability assay (AID 1919869); further: nearly all actives have a fitted effect of over 35% in size; further: potency means the concentration at half of the fitted maximal effect
Procedure, shortened: (§1)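 500 cells/well per myeloma line exposed to pinned MIPE 4.0 compounds for 48 h at 37 °C, 5% CO2. Viability read as ATP by CellTiter-Glo luminescence, normalised to DMSO-only (100%) and media-only (0%) wells.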

[2] = Quantitative High-Throughput drug screen in 47 multiple myeloma cell lines against the NCATS MIPE library collection: PCM6_Riken cell viability assay (AID 1919870); further: nearly all actives have a fitted effect of over 30% in size; further: potency means the concentration at half of the fitted maximal effect
Procedure, shortened: as §1

[3] = Quantitative High-Throughput drug screen in 47 multiple myeloma cell lines against the NCATS MIPE library collection: RPMI8226_ATCC cell viability assay (AID 1919871); further: nearly all actives have a fitted effect of over 30% in size; further: potency means the concentration at half of the fitted maximal effect
Procedure, shortened: as §1

[4] = Quantitative High-Throughput drug screen in 47 multiple myeloma cell lines against the NCATS MIPE library collection: OPM2_DSMZ cell viability assay (AID 1919872); further: nearly all actives have a fitted effect of over 30% in size; further: potency means the concentration at half of the fitted maximal effect
Procedure, shortened: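 Approved and investigational drugs from MIPE 4.0 were added by pin tool to 500 cells per well. After 48 hours at 37C, ATP-based CellTiter-Glo luminescence indicated remaining viability.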

[5] = Quantitative High-Throughput drug screen in 47 multiple myeloma cell lines against the NCATS MIPE library collection: KMS11_JCRBsus cell viability assay (AID 1919873); further: nearly all actives have a fitted effect of over 50% in size; further: potency means the concentration at half of the fitted maximal effect
Procedure, shortened: as §1

[6] = Quantitative High-Throughput drug screen in 47 multiple myeloma cell lines against the NCATS MIPE library collection: KMS28BM_JCRB cell viability assay (AID 1919874); further: nearly all actives have a fitted effect of over 35% in size; further: potency means the concentration at half of the fitted maximal effect
Procedure, shortened: as §1

[7] = biological target: Cytochrome P450 3A4 (Homo sapiens) (UniProt P08684); assay: qHTS for inhibitors of CYP3A4 against the NCATS DSHEA and TCM libraries (AID 1919971);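 further: on the % scale 0 is the no-effect control and ±100 the full control effect; inhibition lowers luminescence from luciferin made by CYP3A4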
Procedure, shortened: (§2)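 Luminescent P450-Glo format: compounds preincubated 15 min with enzyme and luciferin substrate, reaction run 30-45 min after NADPH regeneration solution. Intraplate controls: ketoconazole for CYP3A4 and CYP2C19, sulfaphenazole for CYP2C9.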

[8] = biological target: Cytochrome P450 2D6 (Homo sapiens) (UniProt P10635); assay: qHTS for inhibitors of CYP2D6 against the NCATS DSHEA and TCM libraries (AID 1919972); further: on the % scale 0 is the no-effect control and ±100 the full control effect
Procedure, shortened: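 Luminescent P450-Glo read-out of CYP2D6 turnover of a luciferin substrate after NADPH-driven reaction of 30-45 min at room temperature. Compounds were first preincubated 15 min with enzyme at titrated concentrations; quinidine was the intraplate control.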

[9] = biological target: Cytochrome P450 2C9 (Homo sapiens) (UniProt P11712); assay: qHTS for inhibitors of CYP2C9 against the NCATS DSHEA and TCM libraries (AID 1919973);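 further: luminogenic pro-luciferin CYP2C9 substrate turned into luciferin with NADPH regeneration; on the % scale 0 is the no-effect control and ±100 the full control effect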
Procedure, shortened: as §2

[10] = biological target: Cytochrome P450 2C19 (Homo sapiens) (UniProt P33261); assay: qHTS for inhibitors of CYP2C19 against the NCATS DSHEA and TCM libraries (AID 1919974); conditions: CYP2C19 enzyme inhibition, luminescence qHTS;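 further: luminescence from luciferin released by CYP2C19 oxidation of a pro-luciferin substrate; potency means the concentration at half of the fitted maximal effect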
Procedure, shortened: as §2

[11] = KB-3-1 P-gp reporter qHTS against the NCATS DSHEA and TCM libraries (AID 1919975); further: 0% is about no effect
Procedure, shortened: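 Parental KB-3-1 cells, 500 cells/well, in DMEM with 10% FBS, exposed 72 h at 37 C to compounds in concentration-response. Viability read by CellTiter-Glo luminescence after 30 min at room temperature.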

[12] = qHTS Counterscreen for compound interference against the NCATS DSHEA and TCM libraries (AID 1919978); conditions: firefly luciferase detection reagent interference, luminescence;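 further: compounds preincubated with 1 µM D-luciferin or buffer before detection reagent; % of control where 0% means no effect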
Procedure, shortened: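 Firefly luciferase detection reagent was added after compounds (19.5 nM–39.8 uM final) had been incubated 15 min at room temperature with 1 uM D-luciferin or with 100 mM phosphate buffer alone. Luminescence was read after 30 min at room temperature.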

[13] = Dual reporter qHTS for agonist of Pregnane X Receptor (hPXR) against the NCATS DSHEA and TCM libraries: Fluorescence readout (AID 1920058); further: 0% is about no effect
Procedure, shortened: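 hPXR-Luc HepG2 cells, 2000/well in charcoal-stripped serum, attached 5 h, dosed for ~24 h at 37 °C. Fluorescence read is CellTiter-Fluor viability (Ex/Em 405/540 nm); rifampicin positive, tetraoctyl ammonium bromide (92 µM) cytotoxicity controls.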

[14] = biological target: Nuclear receptor subfamily 1 group I member 2 (Homo sapiens) (UniProt O75469); assay: Dual reporter qHTS for antagonist of Pregnane X Receptor (hPXR) against the NCATS DSHEA and TCM libraries: Luminescence Readout (AID 1920060);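 further: HepG2 cells carrying hPXR luciferase reporter stimulated with rifampicin at 2 µM; 0% is about no effect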
Procedure, shortened: (§3)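 hPXR-Luc HepG2 cells exposed 24 h at 37 C to compounds with 2 uM rifampicin in antagonist mode; luciferase luminescence measured by ONE-Glo, with CellTiter-Fluor viability read beforehand.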

[15] = Dual reporter qHTS for antagonist of Pregnane X Receptor (hPXR) against the NCATS DSHEA and TCM libraries: Fluorescence Readout (AID 1920061); further: 0% is about no effect
Procedure, shortened: as §3

[16] = qHTS for identification of novel therapeutic agents for treatment of microphthalmiaassociated transcription factor (MiT) renal cell carcinoma (RCC) (AID 1963991); conditions: CellTiter-Glo, 48 h, stronger effect = lower value
Procedure, shortened: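 Three TFE3-fusion RCC lines (UOK109, UOK124, UOK145), 500 cells/well in complete medium, were treated with MIPE 4.0 compounds for 48 hours at 37 C. Viability was by CellTiter-Glo luminescence, normalized to DMSO (100%) and empty wells (0%); curves fitted over 11 concentrations.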

[17] = qHTS drug screen for cell cycle checkpoint inhibitors in PARPi-resistant BRCA-mutant ovarian cancer cell lines. (AID 1963452; calls by dose curve); conditions: PEO1/OlaR viability, CellTiter-Glo luminescence, 96 h, stronger effect = lower value
Procedure, shortened: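 PEO1, PEO4 and PEO1/OlaR ovarian cancer cells, 600 per well, exposed 96 h at 37C to a dilution series. Viability read by CellTiter-Glo luminescence, normalized to DMSO and empty wells; activity summarized as Z-AUC.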

[18] = Quantitative High-Throughput drug screen in 47 multiple myeloma cell lines against the NCATS MIPE library collection: UTMC2_PLB cell viability assay (AID 1919868); conditions: CellTiter-Glo ATP luminescence, 48 h; viability (% of DMSO control): at 45.8 µM (top of the series); further: nearly all actives have a fitted effect of over 55% in size; further: potency means the concentration at half of the fitted maximal effect
Procedure, shortened: as §1

[19] = TFE3-RCC UOK109 viability, measured here: UOK109 Z-AUC
[20] = TFE3-RCC viability, measured here: UOK124 Z-AUC
[21] = TFE3-RCC viability, measured here: UOK145 Z-AUC
[22] = measured here: PEO1 parental Z-AUC

Chain of Nuclear receptor subfamily 1 group I member 2 (Homo sapiens) (O75469 whole entry, looked up): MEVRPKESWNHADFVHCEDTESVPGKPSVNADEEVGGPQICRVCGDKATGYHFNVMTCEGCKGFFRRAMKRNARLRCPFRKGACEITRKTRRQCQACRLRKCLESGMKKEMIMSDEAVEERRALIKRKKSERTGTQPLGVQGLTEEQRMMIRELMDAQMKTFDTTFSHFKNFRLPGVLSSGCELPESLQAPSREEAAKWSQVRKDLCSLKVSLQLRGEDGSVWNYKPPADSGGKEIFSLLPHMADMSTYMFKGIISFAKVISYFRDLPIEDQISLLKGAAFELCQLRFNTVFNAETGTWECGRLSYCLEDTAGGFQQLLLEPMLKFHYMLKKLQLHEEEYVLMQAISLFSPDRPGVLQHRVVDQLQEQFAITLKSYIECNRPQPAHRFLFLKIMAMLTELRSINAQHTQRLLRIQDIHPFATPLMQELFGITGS
Chain of Cytochrome P450 3A4 (Homo sapiens) (P08684 whole entry, looked up): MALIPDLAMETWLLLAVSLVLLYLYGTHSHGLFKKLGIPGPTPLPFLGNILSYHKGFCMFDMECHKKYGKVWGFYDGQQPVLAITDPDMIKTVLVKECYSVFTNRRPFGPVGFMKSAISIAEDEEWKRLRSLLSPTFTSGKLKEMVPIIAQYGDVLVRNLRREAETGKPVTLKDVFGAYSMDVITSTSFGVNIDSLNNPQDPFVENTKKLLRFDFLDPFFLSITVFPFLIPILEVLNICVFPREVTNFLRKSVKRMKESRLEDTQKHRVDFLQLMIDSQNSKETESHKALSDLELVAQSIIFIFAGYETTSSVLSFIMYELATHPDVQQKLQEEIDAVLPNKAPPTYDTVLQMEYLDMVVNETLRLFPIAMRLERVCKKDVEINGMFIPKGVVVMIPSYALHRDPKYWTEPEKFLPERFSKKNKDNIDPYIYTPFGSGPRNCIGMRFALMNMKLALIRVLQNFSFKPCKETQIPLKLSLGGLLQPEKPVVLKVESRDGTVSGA
Chain of Cytochrome P450 2C19 (Homo sapiens) (P33261 whole entry, looked up): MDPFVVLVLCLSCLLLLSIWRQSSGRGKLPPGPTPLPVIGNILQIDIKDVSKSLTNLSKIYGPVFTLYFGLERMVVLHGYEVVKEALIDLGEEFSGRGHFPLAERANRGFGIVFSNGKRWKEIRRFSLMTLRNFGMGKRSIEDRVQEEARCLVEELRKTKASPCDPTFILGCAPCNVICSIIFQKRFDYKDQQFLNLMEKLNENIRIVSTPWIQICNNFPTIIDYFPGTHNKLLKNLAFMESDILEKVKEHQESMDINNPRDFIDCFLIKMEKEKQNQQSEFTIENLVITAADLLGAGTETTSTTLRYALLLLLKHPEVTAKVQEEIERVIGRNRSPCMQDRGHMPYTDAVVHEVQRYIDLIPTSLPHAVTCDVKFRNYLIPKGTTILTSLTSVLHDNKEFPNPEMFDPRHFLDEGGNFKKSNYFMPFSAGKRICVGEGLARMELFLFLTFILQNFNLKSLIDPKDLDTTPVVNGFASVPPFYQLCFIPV
Chain of Cytochrome P450 2C9 (Homo sapiens) (P11712 whole entry, looked up): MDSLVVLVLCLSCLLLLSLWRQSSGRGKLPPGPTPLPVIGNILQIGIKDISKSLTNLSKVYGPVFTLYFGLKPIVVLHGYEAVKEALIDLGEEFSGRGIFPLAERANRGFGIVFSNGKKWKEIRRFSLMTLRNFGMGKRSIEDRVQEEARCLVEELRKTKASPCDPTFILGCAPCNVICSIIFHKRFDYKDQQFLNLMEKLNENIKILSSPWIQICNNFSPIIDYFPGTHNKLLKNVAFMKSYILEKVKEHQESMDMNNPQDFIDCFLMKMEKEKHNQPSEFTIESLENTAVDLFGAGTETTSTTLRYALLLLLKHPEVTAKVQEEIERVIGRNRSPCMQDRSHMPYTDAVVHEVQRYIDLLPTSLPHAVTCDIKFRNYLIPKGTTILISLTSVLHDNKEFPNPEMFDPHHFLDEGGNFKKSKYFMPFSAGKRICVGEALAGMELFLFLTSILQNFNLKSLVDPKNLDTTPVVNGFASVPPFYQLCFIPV
Chain of Cytochrome P450 2D6 (Homo sapiens) (P10635 whole entry, looked up): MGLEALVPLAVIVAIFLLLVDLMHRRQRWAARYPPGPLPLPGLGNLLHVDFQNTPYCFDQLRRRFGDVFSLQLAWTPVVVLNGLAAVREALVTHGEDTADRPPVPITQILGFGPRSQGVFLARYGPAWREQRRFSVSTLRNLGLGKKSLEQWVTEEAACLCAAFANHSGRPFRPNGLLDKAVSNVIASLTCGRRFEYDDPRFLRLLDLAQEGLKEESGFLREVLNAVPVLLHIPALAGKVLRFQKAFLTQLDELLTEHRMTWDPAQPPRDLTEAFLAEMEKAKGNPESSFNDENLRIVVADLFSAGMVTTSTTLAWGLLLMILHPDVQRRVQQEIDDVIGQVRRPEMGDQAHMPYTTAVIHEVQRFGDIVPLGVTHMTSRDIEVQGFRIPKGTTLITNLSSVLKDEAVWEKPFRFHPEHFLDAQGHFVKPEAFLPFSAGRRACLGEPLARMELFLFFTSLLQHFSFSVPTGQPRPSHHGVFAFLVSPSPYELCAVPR

CC(C)OC(=O)CCCC=CC[C@@H]1[C@H](C=C[C@@H](O)COc2cccc(C(F)(F)F)c2)[C@H](O)C[C@@H]1O
Potency [1]: 16.6 µM (active) | Potency [2]: 20.9 µM (active) | Potency [3]: 10.5 µM (active) | Potency [4]: 23.5 µM (active) | Potency [5]: 16.6 µM (active) | Potency [6]: 18.7 µM (active)

COc1ccc(-c2coc3cc(O)ccc3c2=O)cc1
Potency [1]: inactive | Potency [2]: inactive | Potency [3]: inactive | Potency [4]: inactive | Potency [5]: 18.7 µM (active) | outcome [7]: inactive | outcome [8]: inactive | outcome [9]: inactive | Potency [10]: 14.1 µM (active) | outcome [11]: inactive | max response [12]: -1.37% (inactive) | outcome [13]: inactive | outcome [14]: inactive | outcome [15]: inactive | z-score [16, 19]: 0.416 | z-score [16, 20]: 0.783 | z-score [16, 21]: 0.452

C[C@]12CCC3c4ccc(O)cc4CCC3C1CCC2=O (some centres not stated)
Potency [1]: inactive | Potency [2]: inactive | Potency [3]: 20.9 µM (active) | Potency [4]: inactive | Potency [5]: 26.4 µM (active) | Potency [6]: 20.9 µM (active) | Z-AUC [17]: 1.36 (inactive) | Z-AUC [17, 22]: 0.945 | Z-AUC ([17]; measured here: PEO4 Z-AUC): 1.78

CN1[C@@H]2CCC[C@@H]1CC(NC(=O)c1nn(C)c3ccccc13)C2 (some centres not stated)
Potency [1]: inactive | Potency [2]: inactive | Potency [3]: inactive | Potency [4]: inactive | Potency [5]: inactive | Potency [6]: inactive | z-score [16, 19]: 0.506 | z-score [16, 20]: 0.637 | z-score [16, 21]: 0.0896

Nc1nc(F)nc2c1ncn2[C@@H]1O[C@H](COP(=O)(O)O)[C@@H](O)[C@H]1O
Potency [1]: inactive | Potency [2]: inactive | Potency [3]: inactive | Potency [4]: inactive | Potency [5]: inactive

NC(CO)(CO)CCc1ccc(Sc2cccc(OCc3ccccc3)c2)cc1Cl
Potency [1]: 13.2 µM (active) | Potency [2]: 14.8 µM (active) | Potency [3]: 23.5 µM (active) | Potency [4]: 23.5 µM (active) | Potency [5]: 7.43 µM (active) | Potency [6]: 11.8 µM (active) | Z-AUC [17]: 0.362 (inactive) | Z-AUC [17, 22]: -0.197 | Z-AUC ([17]; measured here: PEO4 Z-AUC): -0.274

COc1ccc(C2Sc3ccccc3N(CCN(C)C)C(=O)C2OC(C)=O)cc1 (configuration not stated)
Potency [1]: inactive | Potency [2]: inactive | Potency [3]: inactive | Potency [4]: inactive | Potency [5]: inactive | Potency [6]: inactive

O=C1C[C@@H](c2ccc(O)cc2)Oc2cc(O)cc(O)c21
Potency [1]: inactive | Potency [2]: inactive | Potency [3]: inactive | Potency [4]: inactive | Potency [5]: inactive | Potency [6]: inactive | Z-AUC [17]: 0.649 (inactive) | Z-AUC [17, 22]: 1.18 | Z-AUC ([17]; measured here: PEO4 Z-AUC): 1.28 | z-score [16, 19]: 0.38 | z-score [16, 20]: 0.851 | z-score [16, 21]: 0.18

O=C(N[C@@H](c1ccccc1)[C@@H]1CCCCN1)c1cccc(C(F)(F)F)c1Cl
Potency [18]: inactive | Potency [2]: 23.5 µM (active) | Potency [3]: 1.66 µM (active) | Potency [5]: inactive | Potency [6]: inactive | Z-AUC [17]: 0.7 (inactive) | Z-AUC [17, 22]: 0.513 | Z-AUC ([17]; measured here: PEO4 Z-AUC): 0.741

O=C(O)c1ccccc1C(=O)Nc1ccc(-c2ccccc2)cc1
Potency [1]: inactive | Potency [2]: inactive | Potency [3]: inactive | Potency [4]: inactive | Potency [5]: inactive | Potency [6]: inactive | z-score [16, 19]: 0.921 | z-score [16, 20]: 0.86 | z-score [16, 21]: 0.469

CC1(C)Cc2c(sc(NC(=S)NC(=O)c3ccccc3)c2C(=O)O)CO1
Potency [18]: 20.9 µM (active) | Potency [2]: inactive | Potency [3]: inactive | Potency [5]: inactive | Potency [6]: inactive | Z-AUC [17]: -0.088 (inactive) | Z-AUC [17, 22]: -0.241 | Z-AUC ([17]; measured here: PEO4 Z-AUC): 0.00999

CCn1cc(C(=O)O)c(=O)c2ccc(C)nc21
Potency [1]: inactive | Potency [2]: inactive | Potency [3]: inactive | Potency [4]: inactive

COC(=O)N[C@H](C(=O)N1CCC[C@@H]1c1ncc(-c2ccc(-c3ccc(-c4cnc([C@@H]5CCCN5C(=O)[C@@H](NC(=O)OC)C(C)C)[nH]4)cc3)cc2)[nH]1)C(C)C
Potency [18]: inactive | Potency [2]: 26.4 µM (active) | Potency [3]: 20.9 µM (active) | Potency [5]: 26.4 µM (active) | Potency [6]: 20.9 µM (active)

CCc1ccc(OCc2ccccc2C(=O)Nc2ccc3nc(C)cc(N)c3c2)cc1
Potency [1]: 2.35 µM (active) | Potency [2]: 1.18 µM (active) | Potency [3]: 6.62 µM (active) | Potency [4]: 9.35 µM (active) | Potency [5]: 1.48 µM (active) | Potency [6]: 1.18 µM (active) | Z-AUC [17]: -0.061 (inactive) | Z-AUC [17, 22]: -0.206 | Z-AUC ([17]; measured here: PEO4 Z-AUC): -0.159

CC(C)(C)COc1ccc(-n2cc(C(=O)O)cn2)cc1C#N
Potency [18]: inactive | Potency [2]: inactive | Potency [3]: inactive | Potency [4]: inactive | Potency [5]: inactive | z-score [16, 19]: 1.01 | z-score [16, 20]: 0.953 | z-score [16, 21]: 0.498

O=C(CCN1CCN(C(=O)OCc2cc(Cl)cc(Cl)c2)CC1)c1ccc2[nH]c(=O)oc2c1
Potency [1]: inactive | Potency [2]: inactive | Potency [3]: inactive | Potency [5]: inactive | Potency [6]: inactive | Z-AUC [17]: 0.428 (inactive) | Z-AUC [17, 22]: 0.576 | Z-AUC ([17]; measured here: PEO4 Z-AUC): 0.591

O=c1[nH]cnc2c1ncn2[C@H]1CC[C@@H](CO)O1
Potency [1]: inactive | Potency [2]: inactive | Potency [3]: inactive | Potency [4]: inactive | Potency [5]: inactive

CNC(=O)c1ccccc1Sc1ccc2c(C=Cc3ccccn3)n[nH]c2c1
Potency [1]: 20.9 µM (active) | Potency [2]: 7.43 µM (active) | Potency [3]: 18.7 µM (active) | Potency [5]: 1.18 µM (active) | Potency [6]: 23.5 µM (active)
